Screens from PubChem.
tim23-1 inh – inhibits growth of tim23-1 mutant yeast | S. cerevisiae tim23-1 growth, BacTiter-Glo luminescence, 24 h | 1.3% of 330,000 active | inhibition, % at 20 µM;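 active means growth inhibition of the mutant yeast at or above 50%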;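 further: temperature-sensitive mutant grown at 25 °C; plate controls were DMSO-treated mutant yeast for no effect and medium wells lacking yeast for full effect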
NALP3 yeast inh – NALP3 inhibition in yeast; Yeast reconstituted NLRP3/ASC/caspase-1, beta-gal luminescence, 24 h; inhibition, % at 10 µM; 0.39% of 330,000 active; AID 2825;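 active means inhibition of 50% or more; inactive means inhibition below 50%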;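 further: plate controls were induced DMSO wells for no effect and uninduced yeast grown without galactose for full effect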
tim10-1 inh – growth inhibitors of tim10-1 mutant yeast; S. cerevisiae tim10-1 ts strain growth, BacTiter-Glo, 24 h; inhibition, % at 20 µM; 2.2% of 330,000 active; AID 463190;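 active means inhibition of at least 40%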;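 further: mutant grown at 25 °C; 0% = DMSO wells with yeast and 100% = wells holding no yeast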
CR mimetic SO – caloric restriction mimetics inhibiting age-related superoxide in yeast; S. cerevisiae aged cells, superoxide DHE fluorescence; hits give low values; superoxide response (% of plate mean), % at 10 µM; 0.18% of 330,000 active; AID 2690;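 active means superoxide response under a set limit, about three screen SD below normal, cut at about 65% in these data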;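 further: yeast aged for seven days with compound at 30 °C before DHE staining; 100% = average MFI of all compound-treated wells on the plate with controls excluded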
TIM10 inh – TIM10 yeast growth inhibition | S. cerevisiae TIM10 strain growth, BacTiter-Glo luminescence, 24 h | inhibition, % at 10 µM | 1.4% of 330,000 active | AID 463195;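 active means inhibition of 40% or more at the single tested concentration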;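 further: wild-type TIM10 isogenic control strain grown at permissive 25 °C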
NALP3 confirm – confirmation of NALP3 inhibitors in yeast | inhibition, % at 10 µM | shares compounds with NALP3 yeast inh | 81% of 1,300 active | yeast expressing human NALP3, luminescence; in the data active means inhibition above about 48%
Casp1-ASC yeast – active in yeast caspase-1-ASC counter-screen for NALP3 inhibitors | shares compounds with NALP3 yeast inh | yeast expressing Caspase-1-ASC, luminescence counter screen | inhibition, % at 10 µM | 66% of 1,000 active
NALP3 retest – confirmation retest of NALP3 inhibitors in yeast; 53% of 1,000 active; yeast expressing human NALP3, luminescence read-out; inhibition, % at 10 µM; shares compounds with NALP3 yeast inh
tim10-1 confirm – tim10-1 yeast growth inhibition, confirmed | shares compounds with tim10-1 inh | S. cerevisiae tim10-1 ts strain growth, BacTiter-Glo, 24 h | inhibition, % at 20 µM | 56% of 7,400 active | AID 463213;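 active means inhibition of yeast growth at or above a set limit in either of two repeat tests at 20 µM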;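 further: tim10-1 mutant grown at permissive 25 °C to find synthetic lethal compounds; 0% = DMSO yeast wells and 100% = medium wells without yeast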
tim10 confirm – TIM10 yeast growth inhibition, confirmed; shares compounds with TIM10 inh; S. cerevisiae tim10 strain growth, BacTiter-Glo luminescence, 24 h; inhibition, % at 10 µM; 63% of 4,600 active;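 active means inhibition of yeast growth at or above a set limit in either of two replicates at 10 µM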;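 further: this counterscreen used the strain with wild-type TIM10; 0% = yeast with DMSO and 100% = medium wells lacking yeast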
Numbers without * were called inactive. Hits are enriched below; roughly 3.8% of the tested compounds scored in any of these assays. Unless noted, no stated cut-off is given here; in the data, active means inhibition above about 50%; inactive means the rest.

`COc1cc(CNCCc2ccccc2)ccc1OCc1ccc(Cl)nc1` gave tim23-1 inh 7, NALP3 yeast inh 50*, tim10-1 inh 2, CR mimetic SO 92, TIM10 inh 55*, NALP3 confirm 42, Casp1-ASC yeast 46, NALP3 retest 51* and tim10 confirm -4.
For COc1cccc(C(=O)Nc2nc(SCc3ccc(Cl)cc3)n[nH]2)c1 the results were tim23-1 inh 10, NALP3 yeast inh 12, tim10-1 inh 16, CR mimetic SO 102 and TIM10 inh -5.
`Cn1c(=O)c(C(=O)NNC(=O)c2ccc(Br)cc2)c(O)c2ccccc21` gave tim23-1 inh 1, NALP3 yeast inh 60*, tim10-1 inh 22, CR mimetic SO 83, TIM10 inh 64*, NALP3 confirm 78* and tim10 confirm 59*.
For CC(=O)Nc1cccc(NC(=O)CSc2nc(=O)n(Cc3ccncc3)c3c2CCC3)c1 the results were tim23-1 inh -1, NALP3 yeast inh 3, tim10-1 inh 3, CR mimetic SO 83 and TIM10 inh -9.
CCCSc1ccc2nc(-c3ccccc3)cn2c1 was read as tim23-1 inh 36, NALP3 yeast inh 51*, tim10-1 inh 45*, CR mimetic SO 94, TIM10 inh 27, NALP3 confirm 61*, Casp1-ASC yeast 72*, NALP3 retest 61* and tim10-1 confirm 18.
For Nc1ccccc1C#Cc1ccccc1 the results were tim23-1 inh 2, NALP3 yeast inh 9, tim10-1 inh -5 and TIM10 inh -9.
For O=C(O)Cn1c(O)c(C2=c3ccccc3=NC2=O)sc1=O the results were tim23-1 inh 6, NALP3 yeast inh 10, tim10-1 inh 12, CR mimetic SO 110 and TIM10 inh -12.
`CCCCCN(C(=O)CCC(=O)OCC(=O)c1ccc(F)c(F)c1)c1c(N)n(CCCC)c(=O)[nH]c1=O` gave tim23-1 inh -1, NALP3 yeast inh 22, tim10-1 inh -10, CR mimetic SO 89 and TIM10 inh 13.
For Cc1cc(C)c(C#N)c(SCc2nc3ccccc3[nH]2)n1 the results were tim23-1 inh 28, NALP3 yeast inh 54*, tim10-1 inh 0, CR mimetic SO 94, TIM10 inh 44*, NALP3 confirm 44, Casp1-ASC yeast 36, NALP3 retest 41 and tim10 confirm 36*.
O=C(Nc1nccs1)c1cc2c(s1)-c1ccccc1OC2 was read as tim23-1 inh 25, NALP3 yeast inh 54*, tim10-1 inh 59*, CR mimetic SO 104, TIM10 inh 22, NALP3 confirm 67*, Casp1-ASC yeast 14, NALP3 retest 18 and tim10-1 confirm 5.
Screening CCOc1c(OC(C)=O)ccc(/C=C/c2ccc3cccc(OC(C)=O)c3n2)c1[N+](=O)[O-] returned tim23-1 inh 30, NALP3 yeast inh 5, tim10-1 inh 6, CR mimetic SO 84 and TIM10 inh 14.
Screening CC1=C/C(=N\OS(=O)(=O)c2ccccc2)C(C)=CC1=O returned tim23-1 inh -109, NALP3 yeast inh 50, tim10-1 inh 91*, CR mimetic SO 92, TIM10 inh 87*, NALP3 confirm 39, tim10-1 confirm 80* and tim10 confirm -13.
For O=CC1=C(c2ccccc2)Oc2ccccc2O1 the results were tim23-1 inh 23, NALP3 yeast inh 68*, tim10-1 inh 22, CR mimetic SO 95, TIM10 inh 78*, NALP3 confirm 64*, Casp1-ASC yeast 75*, NALP3 retest 85* and tim10 confirm 79*.
CCOc1nc(C)ccc1-c1noc(-c2cccnc2)n1 was read as tim23-1 inh 24, NALP3 yeast inh 42, tim10-1 inh 4, CR mimetic SO 87 and TIM10 inh -3.
Screening CCOC(=O)c1cc(C(=O)c2cccs2)n2ccc(C(C)=O)cc12 returned tim23-1 inh 4, NALP3 yeast inh 54*, tim10-1 inh 16, CR mimetic SO 87, TIM10 inh 50*, NALP3 confirm 51*, Casp1-ASC yeast 52*, NALP3 retest 47 and tim10 confirm 36*.
Screening Cc1cc2c(cc1C)CSC(c1ccccc1O)SC2 returned tim23-1 inh 39, NALP3 yeast inh 59*, tim10-1 inh 62*, CR mimetic SO 108, TIM10 inh 34, NALP3 confirm 64*, Casp1-ASC yeast 63*, NALP3 retest 55* and tim10-1 confirm 35*.
For O=C(CSc1ccc2nnc(-c3cccc(F)c3)n2n1)N1CCCc2ccccc21 the results were tim23-1 inh 10, NALP3 yeast inh -10, tim10-1 inh 31, CR mimetic SO 102 and TIM10 inh 9.
`Cc1cc(C)cc(C(=O)/C=C2\NC(=O)CS2)c1` gave tim23-1 inh 43, NALP3 yeast inh 66*, tim10-1 inh 20, CR mimetic SO 99, TIM10 inh 50*, NALP3 confirm 77*, Casp1-ASC yeast 80*, NALP3 retest 71* and tim10 confirm 34*.
For O=C(/C=C/c1ccco1)NC(=S)Nc1ccccc1N1CCCC1 the results were tim23-1 inh 14, NALP3 yeast inh 7, tim10-1 inh 16, CR mimetic SO 106 and TIM10 inh 6.
Screening O=C(CCNS(=O)(=O)c1ccc(OC(F)(F)F)cc1)N1CCN(C/C=C/c2ccccc2)CC1 returned tim23-1 inh 19, NALP3 yeast inh 26, tim10-1 inh -1, CR mimetic SO 95 and TIM10 inh -4.
For O=C(COc1ccc2ccccc2c1)NCC1CCCO1 (stereo unspecified) the results were tim23-1 inh 16, NALP3 yeast inh 3, tim10-1 inh -7, CR mimetic SO 100 and TIM10 inh 4.
`COc1ccc(/C=C2\SC(=S)N(NS(=O)(=O)c3ccc(C)cc3)C2=O)c(OC)c1` gave tim23-1 inh 28, NALP3 yeast inh -16, tim10-1 inh 36, CR mimetic SO 117 and TIM10 inh 28.
For COc1nc(-c2ccccc2)ncc1S(=O)(=O)c1ccccc1 the results were tim23-1 inh -5, NALP3 yeast inh 57*, tim10-1 inh -27, CR mimetic SO 91, TIM10 inh -55, NALP3 confirm 45, Casp1-ASC yeast 41 and NALP3 retest 31.
`COc1ccc(CNC(=S)N/N=C(/C)c2ccccc2)cc1` gave tim23-1 inh 34, NALP3 yeast inh 39, tim10-1 inh 35, CR mimetic SO 110 and TIM10 inh 33.
